Data published in PubChem BioAssay AID463173 (ICCB-Longwood Screening Facility, Harvard Medical School, 2010).
Among all 52,000 compounds or so, about 1,700 (3.3%) were called active. Many of the other results were omitted from the sample, so actives are more common in it than they were. A number with no mark means an inactive call. Cut-off read from the data, not from the text of the source: active = survival mostly below about 52% (no sharp cut-off); inactive = mostly above about 56%.

What follows are compounds tested on Wild type (assay: S. aureus survival, RN4220 and DeltatarO strains – OD600, teichoic acid synthesis inhibitors, primary screen (AID 463173)). Details: S. aureus RN4220 wild type/DeltatarO growth, OD600, 18 h, hits give low values, screened at 18.75 µg/mL (by protocol).

Row | SMILES | survival
1 | COc1ccccc1N1CCN(C(=O)C2CCN(S(=O)(=O)Cc3ccccc3)CC2)CC1 | 84%
2 | CNC(=O)C(=O)NCC(c1ccc2c(c1)OCO2)N1CCOCC1 (centres undefined) | 113%
3 | CCCCCn1c(CCCNC(=O)c2ccccc2OC)nc2ccccc21 | 68%
4 | COc1ccc(-c2noc(CC(=O)N(C)c3cccc(C)c3)n2)cc1 | 83%
5 | CCN1CCC(N(Cc2cccc(OC)c2)C(=O)Nc2cccc(C)c2C)CC1 | -3% (active)
6 | Cc1ccc(C2C=C(c3ccc(Cl)cc3)Nc3nc(NS(=O)(=O)c4ccccc4)nn32)cc1 (centres undefined) | 75%
7 | COc1ccc(C(=O)Nc2cccc(C(=O)OCc3cc(=O)n4nc(C5CC5)sc4n3)c2)cc1 | 111%
8 | Cc1ccc(C)c(N(CC(=O)Nc2ccccc2)S(C)(=O)=O)c1 | 99%
9 | COc1ccc(CC(=O)NCCc2csc(-c3cccc(C)c3)n2)cc1 | 74%
10 | Cc1ccc(-c2nnc(Nc3ccc(F)cc3)c3ccccc23)cc1S(=O)(=O)NC(C)C | 81%
11 | CC(C)CCNC(=O)CCCN1C(=O)c2ccccc2Sc2ncccc21 | 85%
12 | CN(Cc1ccccc1)S(=O)(=O)c1ccc(F)c(C(=O)Nc2cccc(Cl)c2Cl)c1 | 159%
13 | COc1cc(NC(=O)CSc2ncc(S(=O)(=O)c3ccc(Br)cc3)c(=O)[nH]2)cc(OC)c1 | 84%
14 | Cc1cc[n+](CC(=O)N2CCCCC2)cc1 | 116%
15 | Nc1nonc1-c1nc2ccccc2n1Cc1ccc(Br)cc1 | 93%
16 | O=c1[nH]cc(COCC(F)(F)C(F)F)c(=O)[nH]1 | 111%
17 | CCn1cc(C(=O)NCCCN(CC(C)C)CC(C)C)c(=O)c2cc(S(=O)(=O)N3CCc4ccccc4C3)ccc21 | 80%
18 | O=c1cc(-c2ccccc2)nc(SCc2nc(-c3cccc(C(F)(F)F)c3)no2)[nH]1 | 83%
19 | COc1ccccc1CNC(=O)c1cc2c(s1)-c1ccccc1OC2 | 92%
20 | COc1ccccc1CNC(=O)Cn1ncc2c3ccccc3n(Cc3ccccc3C)c2c1=O | 85%
21 | CCCCn1c(SCc2ccccc2C)nc2ccsc2c1=O | 136%
22 | O=C(Nc1ccc2oc(-c3ccc4ccccc4c3)nc2c1)c1cc(Br)ccc1Cl | 96%
23 | CCC(Sc1nnc(C)n2c1cc1occc12)C(=O)Nc1ccccc1OC (centres undefined) | 90%

Row | SMILES | survival
24 | Cc1cccc(NC(=O)c2ccc(F)c(S(=O)(=O)N3CCN(c4ccc(F)cc4)CC3)c2)c1 | -3% (active)
25 | COc1ccc(NCc2nnc3n2CCCCC3)c(OC)c1 | 73%
26 | COc1cccc(-c2cc(C(=O)NCc3ccc(F)cc3)no2)c1 | 71%
27 | COC(=O)c1c(NC(=O)CCCOc2ccc(C(C)(C)C)cc2)sc2c1C(C(=O)OC)CC2 (centres undefined) | -2% (active)
28 | CC1Cc2ccccc2N1S(=O)(=O)c1nnc(NC(=O)c2ccccc2)s1 (centres undefined) | 18%
29 | Cc1ccc(C)c(NC(=O)CN(Cc2ccccc2)S(=O)(=O)c2ccc3nc(C)sc3c2)c1 | 66%
30 | COc1ccc(C(=O)NC2CC(=O)N(c3ccc4c(c3)OCCO4)C2)cc1 (centres undefined) | 143%
31 | CCCOc1ccc(C2C(=O)N(C3CCCCCC3)CC(=O)N2CCC2=CCCCC2)cc1OC (centres undefined) | 123%
32 | COc1ccc(C2C(=O)N(C3CCC(C)CC3)CC(=O)N2CCC2=CCCCC2)cc1OC (centres undefined) | -3% (active)
33 | O=S(=O)(Cc1ccccc1)N1CCC(c2nc(-c3cccs3)no2)CC1 | 110%
34 | CCN1CCN(c2csc3ccc(Br)cc3c2=O)CC1 | 83%
35 | COc1ccc(S(=O)(=O)c2cnc3cc(OC)c(OC)cc3c2N2CCCC(C)C2)cc1 (centres undefined) | 84%
36 | COc1ccccc1-c1cc2nc(C)c(CCC(=O)NCc3cccc(Cl)c3)c(C)n2n1 | 112%
37 | CCC(C)NC(=O)c1ccc2c(c1)N(Cc1ccccc1)C(=O)c1ccccc1S2(=O)=O (centres undefined) | 85%
38 | CCOC(=O)c1cc2c(=O)n3ccccc3nc2n(Cc2ccco2)c1=NC(=O)c1ccccc1OC | 64%
39 | CCSc1nc2ccccc2c(OCc2ccc(Cl)cc2)c1C(=O)OC | 88%
40 | CCCN(C(=O)Cn1c(=O)oc2cc(Cl)ccc21)c1ccc(C(C)C)cc1 | 8% (active)
41 | Cc1cccc(CS(=O)(=O)CC2Nc3ccc(C(=O)NCc4ccccc4)cc3NC2=O)c1 (centres undefined) | 71%
42 | CCc1ccc(NC(=O)C(=O)NCC(c2cccnc2)N2CCN(C)CC2)cc1 (centres undefined) | 111%
43 | O=C(Nc1ccccc1)C(Cc1ccccc1)N1Cc2ccccc2C1=O (centres undefined) | 90%
44 | O=C(NCc1ccc2c(c1)CCN2C(=O)c1ccccc1)c1cc2ccccc2[nH]1 | 1% (active)
45 | Cc1cccc(Nc2nc3nonc3nc2N/N=C\c2cccs2)c1C | 96%
46 | COc1cc(CN(CC2CCCO2)C(=O)c2ccc(F)cc2)cc(OC)c1OC (centres undefined) | 86%

Row | SMILES | survival
47 | O=C(C1CCN(c2ncnc3c2nc2n3CCCCC2)CC1)N1CCN(c2ccc(F)cc2)CC1 | -3% (active)
48 | COc1cccc(/C=N/NC(=O)COc2c(C)cccc2C)c1O | 113%
49 | Cc1cc(C)cc(OCC(=O)Nc2nc(-c3ccc(F)cc3)ns2)c1 | 89%
50 | Cc1ccccc1NS(=O)(=O)c1ccc2[nH]cc(C(=O)NC3CCCCC3)c(=O)c2c1 | 80%
51 | O=C(Nc1ccccc1O)c1cccc(S(=O)(=O)Nc2ccccc2O)c1 | 108%
52 | CCCCC1CCC(C(=O)N2CC(=O)Nc3ccc(Cl)cc3C2c2ccc(F)cc2)CC1 (centres undefined) | 71%
53 | CC(C)c1ccc(C2c3c(-c4ccccc4O)n[nH]c3C(=O)N2Cc2ccncc2)cc1 (centres undefined) | 106%
54 | Cc1ccc2nc(NN)nc(-c3ccccc3)c2c1 | 100%
55 | COc1ccc(NC(=O)C2CCCN(S(=O)(=O)c3ccc(F)cc3)C2)cc1 (centres undefined) | 85%
56 | Cc1ccccc1OCCCCn1c(C2CC(=O)N(c3ccccc3Cl)C2)nc2ccccc21 (centres undefined) | 59%
57 | Cc1ccc(N2CCN(c3nc4ccc(C)cc4n4nnnc34)CC2)c(C)c1 | 76%
58 | COc1cc(Cn2c(=O)sc3ccccc32)ccc1OCCC(C)C | -4% (active)
59 | CCn1c2c(c(=O)n3ncc(C(=O)Nc4ccc(F)c(Cl)c4)c13)CN(Cc1ccc(OC)cc1)CC2 | -1% (active)
60 | N#Cc1c(-n2ncnc2-c2ccc(Br)cc2)sc2c1CCCCC2 | 2% (active)
61 | Cc1nn(CC(=O)NCc2cccc(F)c2)c(=O)c2c(C)n(-c3ccc(Cl)cc3)nc12 | 75%
62 | Cc1cc(C)n(CCc2nc3c4ccccc4nc(SCc4ccc(F)cc4)n3n2)n1 | 85%
63 | COc1ccc(N2CCN(S(=O)(=O)c3ccc(-c4ccno4)cc3OC)CC2)cc1 | 1% (active)
64 | Cc1cccc(Cn2c(CNS(=O)(=O)c3ccc(C(C)C)cc3)nc3cccnc32)c1 | 78%
65 | Cc1ccc(NCc2cccn2-c2nnc(N3CCC(C(=O)NC(C)C)CC3)s2)cc1 | 121%
66 | Cc1ccc(Cn2c(=O)n(Cc3ccccc3)c(=O)c3c(C)c(C)sc32)cc1 | 83%
67 | COc1ccc(-c2nn(-c3ccccc3)cc2C(=O)Nc2ccccc2OC)cc1 | 3% (active)
68 | O=C(CN1CCCN(Cc2ccccc2Cl)S1(=O)=O)NCc1ccccc1 | 78%
69 | CCc1nc2ccccc2n1CCCCOc1ccc(Cl)cc1 | 2% (active)

Row | SMILES | survival
70 | CCOc1ccc(N=C(c2ccccc2)N2CCOCC2)cc1 | 99%
71 | O=C(Cn1c(=O)sc2ccccc21)Nc1ccc(O)cc1 | 103%
72 | CCOc1ccc(Nc2cc(C(=O)NCc3ccccc3Cl)c3ccccc3n2)cc1 | 92%
73 | CC(C)c1ccc(NS(=O)(=O)c2ccc3nc(-c4ccccc4)[nH]c3c2)cc1 | 63%
74 | CCCCN(CCCNC(=O)c1cc(Nc2ccc(OC)c(OC)c2)nc2ccccc12)Cc1ccccc1 | 79%
75 | Oc1ccccc1C(C#Cc1ccccc1)N1CCOCC1 (centres undefined) | 110%
76 | COc1ccccc1C(=O)Nc1c(C(=O)Nc2ccccc2F)oc2ccccc12 | 2% (active)
77 | CCc1ccccc1NS(=O)(=O)c1ccc2[nH]cc(C(=O)NC3CCCC3)c(=O)c2c1 | 42%
78 | COc1ccc2cc3cc(C(=O)NCc4ccccc4OC)oc3nc2c1 | 80%
79 | CC(=O)c1cc2c(cc1N/C(=N/S(=O)(=O)c1ccc(C)cc1)c1ccccc1)OCO2 | 88%
80 | Cc1ccc(Cn2c(CCNC(=O)c3cccc(C)c3)nc3ccccc32)cc1 | 68%
81 | CCCN(C(=O)c1cc2c(s1)-c1c(C)cccc1OC2)c1ccc(OCC)cc1 | 95%
82 | CCOC(=O)c1cnc2c(C)cc(C)cc2c1Nc1cccc(C(=O)O)c1 | 23% (active)
83 | Cc1ccc(CCNC(=O)c2ccc3c(c2)c(C)c(C)n3Cc2ccccc2)cc1 | 125%
84 | CCOCCc1nn2c(=O)cc(COC(=O)c3cccc(C)c3)nc2s1 | -6% (active)
85 | CCCCNC(=O)c1cc2n(n1)CCCN(Cc1ccc(C)cc1)C2=O | 0% (active)
86 | Cc1ccc(C(=O)CC2(O)C(=O)N(CCc3ccccc3)c3ccc(Cl)cc32)cc1 (centres undefined) | 3% (active)
87 | COc1ccccc1-c1nc(S(=O)(=O)c2ccccc2)c(N2CCC(C)CC2)o1 | -5% (active)
88 | O=C(Nc1c(Cl)cccc1Cl)c1cc(-c2ccc3c(c2)OCO3)on1 | 82%
89 | O=C(NC1CCCCC1)c1cc2c(Cl)nc3ccccc3c2s1 | 77%
